High-throughput results: PubChem, SRMLSC
Rows were chosen to be rich in hits. Some 6.5% of all compounds tested hit in one or more screens of this group.
A340 absorber – compounds absorbing at 340 nm. compound absorbance at 340 nm, fold over control. fold change at 10 µM. 65,000 tested, under 10 active;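 active means at 10 µM dose, initial 340 nm absorbance at least 2 fold that of control wells; inactive means change under 2 fold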;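 further: initial absorbance extrapolated from kinetic A340 decline of NADH oxidation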
Fluor 339 460 – intrinsic fluorescence of library compounds, ex339/em460 – biochemical, MLSMR library, data from DPM-DC assay, artefact control, profiling panel. fluorescence fold increase at 10 µM. compound autofluorescence, ex339/em460 nm, NADH buffer; hits give high values; 1 = no-compound wells, NADH background. hit rate 5.5% among 65,000. AID 709;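 active means at 10 µM, mean starting fluorescence two-fold or more over control wells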;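 further: signal is the first read of a kinetic run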
Spn DPM-DC inh – blocks S. pneumoniae diphosphomevalonate decarboxylase. hit rate 0.49% among 65,000. purified DPM-DC, PK/LDH coupled NADH fluorescence. AID 556. calls only at 10 µM;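 active means the 320 compounds with the highest percent inhibition in the single-dose primary screen, excluding strongly autofluorescent ones, cut at about 32% in these data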;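 further: kinetic rate of NADH fluorescence loss reporting ADP formed by the decarboxylase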
PMK inhibit – blocks S. pneumoniae phosphomevalonate kinase | purified PMK, PK/LDH-coupled NADH absorbance 340 nm | inhibition, % at 10 µM | hit rate 0.49% among 65,000;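 active means top-ranked compounds by inhibition in the single 10 µM screen, taking a fixed number of the strongest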;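 further: 0% = full reaction with DMSO carrier and 100% = background rate without enzyme reaction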
NADH enzymes – blocks coupling enzymes of NAD/NADH assays | AID 774 | coupled PK/LDH NADH assays, four targets | IC50, µM (titrated, usually from 10 µM), for the others: at the highest dose inhibition | hit rate 0.02% among 65,000;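 active means single-dose screening hits from any of four coupled enzyme assays that gave an IC50 when retested across doses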;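 further: the DPM-DC format reads NADH fluorescence rather than 340 nm absorbance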
Spn MK inh – blocks S. pneumoniae mevalonate kinase. hit rate 0.48% among 65,000. purified MK, PK/LDH-coupled NADH absorbance 340 nm. inhibition, % at 10 µM. AID 555;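 active means ranked among the strongest by inhibition in the single 10 µM screen, a fixed top-ranked set picked for dose follow-up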
An asterisk follows results filed as active; i = inactive; nt = not tested or not shown.

SMILES	A340 absorber	Fluor 339 460	Spn DPM-DC inh	PMK inhibit	NADH enzymes	Spn MK inh
C=CCn1c(NCc2ccccc2)nc2ccccc21	0.99	1	i	25*	8%	0
CON(C)c1nc(OCCNC(=O)OCc2ccc(Cl)cc2Cl)nc(N(C)C)n1	1	0.99	i	25*	9%	0
CCc1nc(N2CCOCC2)c(C#N)c2c1CCCC2	1	2*	i	2	1%	0
CN(C=O)CP(=O)(O)CCN1CCCC1=O	0.99	0.99	i	8	2%	8
COc1ccccc1OCCC(=O)OCC(=O)Nc1ncc(Cl)cc1Cl	1	1.2	i	8	6%	10
Cn1c(SCc2ccc3c(c2)OCO3)nnc1-c1ccccc1	1	1	i	16	2%	4
COc1ccc(-c2nnc(SCc3nnc(-c4ccc(Cl)cc4)o3)n2-c2ccccc2)cc1	1	1	i	8	3%	8
CCOCCCn1c(=N)c(C(=O)NCc2ccc3c(c2)OCO3)cc2c(=O)n3ccccc3nc21	1.1	1.5	i	10	4%	1
O=S(=O)(c1ccccc1Cl)N1CCC(O)(c2ccc3c(c2)OCO3)CC1	1	1.1	i	4	2%	3
O=C(CN1C(=O)c2cccc3cccc1c23)N1CCN(Cc2ccc3c(c2)OCO3)CC1	1.1	2*	i	3	7%	8
COc1cc2c(cc1OC)CN(S(C)(=O)=O)CC2	1.1	1.1	i	10	3%	0
CCOc1cc(-c2nnc(-c3ccco3)o2)cc(OCC)c1OCC	1	2*	i	2	9%	4
Cc1ccc(Cn2ccc(NC(=O)c3cc(CC(C)C)on3)n2)cc1	1.1	1.3	i	0	7%	4
CC(C)NCC(O)Cn1c2c(c3ccccc31)CCc1c-2cnn1-c1ccccc1 (centres undefined)	1.1	3.9*	nt	10	10%	9
COc1cc(NC(=O)c2ccccc2Cl)c(OC)cc1NC(=O)CN1CCOCC1	1	1.1	i	5	4%	6
O=C(COC(=O)CCc1c[nH]c(=O)[nH]1)Nc1ccccc1	0.97	1	i	25*	11%	0
COc1ccc2[nH]c(=O)c(CN(CCO)C(=O)c3ccccc3F)cc2c1	1	2.9*	i	9	11%	9
Cc1cc(=O)oc2cc3c(cc12)OCCN3	1.1	2.1*	nt	11	8%	4
O=C1CN(C(=O)COC(=O)C2=COCCO2)c2ccccc2N1	1	1.1	i	23	26%	56*
Cc1cc(=O)n2[nH]c(-c3ccccc3Cl)cc2n1	0.98	1.1	i	25*	8%	0
O=C(Cn1cnnn1)OCC(=O)c1ccc(Cl)s1	1	2.3*	i	14	9%	0
Cc1ccc2[nH]c3c(=O)n(CCCN4CCOCC4)cnc3c2c1	1.1	2.7*	i	0	12%	10
COc1cc2nc(N3CCNCC3)nc(N)c2cc1OC	1.1	4*	nt	1	5%	9
CCOC(=O)c1cnn2c(C(F)(F)F)cc(-c3ccccc3)nc12	1.1	2.2*	nt	14	8%	2
N#Cc1c(C(F)(F)F)cc(C2CC2)[nH]c1=O	1.1	2.1*	nt	7	5%	3
SMILES	A340 absorber	Fluor 339 460	Spn DPM-DC inh	PMK inhibit	NADH enzymes	Spn MK inh
Cc1ccc(-c2nc(CS(=O)CC(=O)NCCC(C)C)c(C)o2)cc1 (centres undefined)	1	1	i	1	3%	8
Cc1nc(COC(=O)c2ccc(S(=O)(=O)N3CCCC3)cc2)cs1	1	1.1	i	9	6%	8
COc1ccc(-c2nnc(-c3ccc(N)cc3)o2)cc1	1.1	2.9*	nt	4	2%	8
Cn1c(=O)c2c3c(sc2n2c(SCc4ccc5c(c4)OCO5)nnc12)COC(C)(C)C3	1	1.1	i	4	3%	6
CCCn1c(=NC(=O)c2ccco2)c(C(=O)OCC)cc2c(=O)n3ccccc3nc21	1.1	3.8*	nt	1	2%	3
O=C(Nc1ccc(O)cc1)c1ccc(C(=O)c2ccccc2)o1	1.1	1	i	3	4%	6
COc1ccccc1-n1c(SCC(=O)N2CCCCC2)nnc1-c1ccccc1O	1	1	i	27*	11%	5
O=C(CNS(=O)(=O)c1ccc(Br)s1)NCC1COc2ccccc2O1 (centres undefined)	1	1.1	i	6	2%	1
Cn1c(=O)[nH]c2cc(Cl)cnc21	1	1.1	i	10	5%	0
O=c1n(CCCN2CCN(c3cccc(Cl)c3)CC2)nc2ccccn12	0.98	2.4*	nt	2	3%	8
CCOC(=O)c1cccc(NC(=O)CN2C(=O)C3C4C=CC(C4)C3C2=O)c1 (centres undefined)	0.98	1.1	i	10	5%	6
CCn1c(=NC(=O)CSC(C)=O)sc2ccccc21	1.1	1.1	i	9	4%	4
Cc1nn(-c2ccccc2)c2nc(-c3ccco3)cc(C(=O)O)c12	1.2	2*	nt	10	8%	6
O=C1CSC(c2nn(-c3ccccc3)cc2-c2cc3ccccc3oc2=O)N1Cc1ccco1 (centres undefined)	1.1	2.3*	nt	14	11%	8
Nc1cc(N)cc(-c2nc3ccccc3o2)c1	1	1.2	i	7	4%	6
Cc1ccc2nc3c(cc(C#N)c(=O)n3CCN3CCOCC3)c(=O)n2c1	1	3*	i	1	9%	7
O=c1c2cc(Cl)ccc2[nH]c(=S)n1Cc1ccco1	0.99	1	i	8	3%	9
CCOC(=O)c1[nH]c2ccccc2c1NC(=O)CC(C)(C)C	1.1	1.7	i	3	8%	4
CC(C)OC(=O)c1cccnc1SCc1cc(=O)n2ccccc2n1	1.1	1.7	i	28*	16%	12
CCc1ccc2[nH]cc(C(=O)N3CCCCCC3)c(=O)c2c1	1.1	1	i	10	6%	5
COc1cccc(NC(=O)CN2C(=O)COc3ccc(Cl)cc32)c1	1	0.99	i	17	8%	6
CC1(C)CC(=O)c2cnc(N3CCN(c4ccccc4)CC3)nc2C1	1	1.2	i	6	4%	5
Cc1c(=O)n(OCc2c(F)cccc2F)c2ccccc2[n+]1[O-]	1	1.1	i	11	6%	6
COc1ccc(NC(=O)N(CCN2CCCC2)Cc2cc3cc(OC)c(OC)cc3[nH]c2=O)cc1	1.2	2.1*	i	7	9%	4
N#Cc1cc2c(=O)n3ccccc3nc2n(CCCn2ccnc2)c1=N	1	1.7	i	14	8%	3
O=C(Nc1cccnc1)c1cc(-c2ccc3c(c2)OCO3)on1	1	1.3	i	16	6%	2
